From PubChem BioAssay (Tox21)
Records with an inconclusive call do not appear. The source made the active and inactive calls. Unless noted, the call rests on the fitted dose curve.

Assays:
[1] = Nuclear factor erythroid 2-related factor 2/antioxidant responsive element (Nrf2/ARE) small molecule agonists: qHTS cell viability counter screen in human keratinocytes (AID 1919968; active means well fitted curve in the direction sought with a large enough effect in the repeat runs; an effect the other way counts as inactive or inconclusive; further: nearly all actives have a fitted effect of over 55% in size)
Outline: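 In human HaCaT keratinocytes stably expressing an ARE-driven luciferase, compound exposure lasted 23 h at 37 C under 5% CO2. Viable cells are quantified with a protease-based fluorogenic reagent (CellTiter-Fluor) read 1 h after addition.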

[2] = Nuclear factor erythroid 2-related factor 2/antioxidant responsive element (Nrf2/ARE) small molecule agonists: luciferase reporter gene qHTS assay in human keratinocytes (AID 1919969); further: nearly all actives have a fitted effect of over 35% in size; further: potency means the concentration at half of the fitted maximal effect
[3] = molecular target: Gonadotropin-releasing hormone receptor (Homo sapiens) (UniProt P30968); assay: Human gonadotropin-releasing hormone receptor (GnRHR) small molecule agonists, calcium flux assay in GnRHR-HEK293 cells (AID 1920063); further: nearly all actives have a fitted effect of over 35% in size
Outline: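 Intracellular calcium rise is the read-out: engineered human GnRHR HEK293 cells, dye-loaded, are exposed to DMSO-dissolved compounds and fluorescence at Ex/Em 480/540 is tracked for 3 min.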

[4] = molecular target: KiSS-1 receptor (Homo sapiens) (UniProt Q969F8); assay: Human kisspeptin (KISS1R) small molecule agonists, calcium flux assay in KISS1R-HEK293 cells (AID 1920064; active means well fitted curve in the direction sought with a large enough effect in the repeat runs; an effect the other way counts as inactive or inconclusive)
Outline: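 Concentration-response testing used 15 concentrations in triplicate on human KISS1R-expressing HEK293 cells. Calcium-dependent fluorescence (Ex/Em 480/540) was followed kinetically for 3 min after compound transfer.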

[5] = G protein-coupled receptor (GPCR) small molecule agonists, calcium flux assay: HEK293 wild type cell line counter screen (AID 1920065)
Outline: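 Fluorescence intensity signals activation. After overnight (18 h) culture and a 1 h calcium dye load at 37 C, compounds are added by pin tool and the plate read at 480/540 nm for 3 min in 1 s steps.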

[6] = p53 small molecule agonists, cell-based qHTS assay with rat liver microsomes (AID 1963578)
Outline: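 Fluorescence from a beta-lactamase reporter under a p53 response element was measured after cells had been incubated 16 h at 37 C with test compound and rat liver microsomes plus NADPH (0.5 mg/mL final each).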

[7] = p53 small molecule agonists, cell-based qHTS assay with human liver microsomes: qHTS cell viability counter screen (AID 1963579); further: nearly all actives have a fitted effect of over 45% in size
Outline: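 Seed p53RE-bla cells at 4,000 per well; incubate 5 h at 37 C; add compound, human liver microsomes and NADPH; incubate 16 h at 37 C; add CellTiter-Glo; after 30 min at room temperature, read luminescence.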

[8] = p53 small molecule agonists, cell-based qHTS assay with rat liver microsomes: qHTS cell viability counter screen (AID 1963580); further: nearly all actives have a fitted effect of over 45% in size
Outline: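 Luminescent ATP readout (CellTiter-Glo, 30 min at room temperature) reports viability of p53RE-bla HCT-116 cells after 16 h at 37 C with test compounds under metabolic activation by rat liver microsomes and NADPH at 0.5 mg/mL final each.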

[9] = p53 small molecule agonists, cell-based qHTS assay: qHTS cell viability counter screen (AID 1963581); further: nearly all actives have a fitted effect of over 45% in size
Outline: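 Luminescence from CellTiter-Glo, reflecting ATP content, serves as the cytotoxicity measure; it is taken after the 2 h reporter substrate step in HCT-116 p53RE-bla cells dosed for 16 h at 37 C.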

[10] = p53 small molecule agonists, cell-based qHTS assay (AID 1963582; active means well fitted activation curve with a large enough effect in the signal ratio in the repeat runs, not every such curve was filed as active; the % refers to the signal ratio)
Outline: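 After plating, p53RE-bla cells sat 5 h in the incubator; compounds or DMSO vehicle were pinned in; a 16 h incubation at 37 C followed; FRET substrate was added and, 2 h later at RT, fluorescence was measured.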

[11] = molecular target: 5-hydroxytryptamine receptor 2A (Homo sapiens) (UniProt P28223); assay: 5-hydroxytryptamine receptor 2A (HTR2A) small molecule antagonists, cell-based qHTS assay (AID 1963586); further: nearly all actives have a fitted effect of over 45% in size
Outline: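 CHO cells stably expressing human HTR2A were plated for 18 h at 37 C, then loaded with calcium dye for 1 h. Compounds were preincubated 5 min at room temperature before DOI (4 nM solution) was added. Kinetic fluorescence was read for 3 min.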

[12] = molecular target: 5-hydroxytryptamine receptor 2A (Homo sapiens) (UniProt P28223); assay: 5-hydroxytryptamine receptor 2A (HTR2A) small molecule agonists, cell-based qHTS assay (AID 1963587); further: nearly all actives have a fitted effect of over 30% in size
Outline: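 HTR2A-CHO cells, plated 18 h at 37 C/5% CO2, dye-loaded 1 h at 37 C; compounds in DMSO added by pin tool (agonist mode). Intracellular calcium flux read as kinetic fluorescence on FDSS over 2 min at 1 s intervals.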

[13] = molecular target: Muscarinic acetylcholine receptor M1 (Homo sapiens) (UniProt P11229); assay: Cholinergic receptor muscarinic 1 (CHRM1) small molecule antagonists, cell-based qHTS assay (AID 1963588); further: nearly all actives have a fitted effect of over 40% in size; further: potency means the concentration at half of the fitted maximal effect
Outline: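 Compounds were tested at 15 concentrations in three independent runs. Dye-loaded CHRM1-CHO cells were exposed 5 min at room temperature before stimulation by acetylcholine added at 50nM. Intracellular calcium was read kinetically on FDSS for 3 min.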

[14] = molecular target: Muscarinic acetylcholine receptor M1 (Homo sapiens) (UniProt P11229); assay: Cholinergic receptor muscarinic 1 (CHRM1) small molecule agonists, cell-based qHTS assay (AID 1963589); further: nearly all actives have a fitted effect of over 35% in size
Outline: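 Fluorescent calcium dye reports M1 activation in stably transfected CHO cells. Compounds, 15 concentrations, added after 1 h dye loading at 37 C; kinetic reading at 1 sec intervals.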

[15] = cAMP Responsive Elements (CRE) small molecule agonists, cell-based qHTS assay (AID 1963590)
Outline: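 Compound exposure lasted 3 h at 37 C/5% CO2 in CRE-bla HEK 293T cells grown in assay medium with 10% dialyzed FBS and 25 mM HEPES. Reporter signal came from LiveBLAzer B/G FRET substrate, 2 h, room temperature.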

[16] = cAMP Responsive Elements (CRE) small molecule antagonists, cell-based qHTS assay (AID 1963591; active means well fitted inhibition curve with a large enough effect in the signal ratio in the repeat runs, not every such curve was filed as active; the % refers to the signal ratio)
Outline: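 Stimulation used NKH477 at a final 0.25 uM for 3 h in compound-treated CRE-bla HEK293T cells, seeded 18 h beforehand. Reporter activity was measured with LiveBLAzer B/G FRET substrate after 2 h at room temperature.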

[17] = molecular target: Beta-2 adrenergic receptor (Homo sapiens) (UniProt P07550); assay: Adrenergic beta2 receptor (ADRB2) small molecule antagonists, cell-based qHTS assay (AID 1963592); further: nearly all actives have a fitted effect of over 50% in size; further: potency means the concentration at half of the fitted maximal effect
Outline: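 Assay format: CHO-ADRB2 cells, 18-20hr seeding at 37C/5% CO2, then compound plus 1nM isoproterenol agonist mix for 0.5hr RT. Homogeneous time-resolved fluorescence cAMP detection after 1hr, expressed as 665/615 nm ratio.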

[18] = molecular target: D(2) dopamine receptor (Homo sapiens) (UniProt P14416); assay: Dopamine D2 receptor (DRD2) small molecule agonists, cell-based qHTS assay (AID 1963594); further: nearly all actives have a fitted effect of over 35% in size
Outline: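 HEK293 cells stably expressing DRD2 were cultured 24 h at 37 C, then given Ro20-1724 (0.1 mM final) and compounds for 10 min at room temperature. NKH477 (200nM) was then added for 30 min. cAMP was read by HTRF.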

[19] = molecular target: D(2) dopamine receptor (Homo sapiens) (UniProt P14416); assay: Dopamine D2 receptor (DRD2) small molecule antagonists, cell-based qHTS assay (AID 1963595; active means well fitted inhibition curve with a large enough effect in the signal ratio in the repeat runs, with a control signal flat; the % refers to the signal ratio; further: potency means the concentration at half of the fitted maximal effect)
Outline: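 Antagonist mode in DRD2-HEK293 cells: after compound addition with 0.1 mM Ro20-1724, cells received quinpirole (12 nM) and NKH477 (200 nM) for 30 min at room temperature; HTRF cAMP read after 1 h detection.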

[20] = p53 small molecule agonists, cell-based qHTS assay with human liver microsomes (AID 1963577)
Outline: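 Cells carrying a p53-responsive bla reporter were rested 5 h (37 C, 5% CO2) before compound transfer. Human liver microsomes plus NADPH, 0.5 mg/mL final apiece, supplied metabolism during the 16 h 37 C exposure.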

Measured: Potency

Chain of Muscarinic acetylcholine receptor M1 (Homo sapiens) (P11229 whole entry, looked up): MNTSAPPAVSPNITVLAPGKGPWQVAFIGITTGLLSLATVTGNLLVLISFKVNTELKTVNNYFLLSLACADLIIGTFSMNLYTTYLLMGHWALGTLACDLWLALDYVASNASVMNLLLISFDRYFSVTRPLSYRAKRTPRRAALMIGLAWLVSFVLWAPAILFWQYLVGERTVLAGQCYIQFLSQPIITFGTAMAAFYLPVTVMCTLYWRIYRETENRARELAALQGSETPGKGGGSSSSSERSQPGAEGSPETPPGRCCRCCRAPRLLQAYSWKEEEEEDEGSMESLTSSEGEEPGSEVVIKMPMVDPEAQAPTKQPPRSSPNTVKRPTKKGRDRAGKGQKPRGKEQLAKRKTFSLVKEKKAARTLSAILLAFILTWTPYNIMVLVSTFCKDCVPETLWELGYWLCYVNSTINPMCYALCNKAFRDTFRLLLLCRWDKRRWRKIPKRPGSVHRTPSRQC
Chain of Beta-2 adrenergic receptor (Homo sapiens) (P07550 whole entry, looked up): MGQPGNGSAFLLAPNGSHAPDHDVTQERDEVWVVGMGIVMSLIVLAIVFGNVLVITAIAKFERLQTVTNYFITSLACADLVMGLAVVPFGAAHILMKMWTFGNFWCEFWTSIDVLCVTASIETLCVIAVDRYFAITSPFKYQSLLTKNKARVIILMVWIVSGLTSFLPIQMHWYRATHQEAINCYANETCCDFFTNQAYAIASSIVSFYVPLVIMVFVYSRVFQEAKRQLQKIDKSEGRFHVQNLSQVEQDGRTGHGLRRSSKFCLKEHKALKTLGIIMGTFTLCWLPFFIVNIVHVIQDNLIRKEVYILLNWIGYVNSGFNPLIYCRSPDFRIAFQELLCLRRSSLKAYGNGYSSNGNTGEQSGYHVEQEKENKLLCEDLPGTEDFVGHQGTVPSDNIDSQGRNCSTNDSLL
Chain of Gonadotropin-releasing hormone receptor (Homo sapiens) (P30968 whole entry, looked up): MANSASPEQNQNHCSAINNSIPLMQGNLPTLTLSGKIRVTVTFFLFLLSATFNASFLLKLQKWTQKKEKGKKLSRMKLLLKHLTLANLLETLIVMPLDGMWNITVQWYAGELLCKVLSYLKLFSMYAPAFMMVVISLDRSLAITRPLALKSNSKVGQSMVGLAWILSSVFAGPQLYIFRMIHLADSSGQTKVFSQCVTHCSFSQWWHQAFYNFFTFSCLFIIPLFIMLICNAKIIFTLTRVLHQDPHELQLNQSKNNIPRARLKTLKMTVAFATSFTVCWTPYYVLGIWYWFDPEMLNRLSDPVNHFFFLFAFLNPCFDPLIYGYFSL
Chain of D(2) dopamine receptor (Homo sapiens) (P14416 whole entry, looked up): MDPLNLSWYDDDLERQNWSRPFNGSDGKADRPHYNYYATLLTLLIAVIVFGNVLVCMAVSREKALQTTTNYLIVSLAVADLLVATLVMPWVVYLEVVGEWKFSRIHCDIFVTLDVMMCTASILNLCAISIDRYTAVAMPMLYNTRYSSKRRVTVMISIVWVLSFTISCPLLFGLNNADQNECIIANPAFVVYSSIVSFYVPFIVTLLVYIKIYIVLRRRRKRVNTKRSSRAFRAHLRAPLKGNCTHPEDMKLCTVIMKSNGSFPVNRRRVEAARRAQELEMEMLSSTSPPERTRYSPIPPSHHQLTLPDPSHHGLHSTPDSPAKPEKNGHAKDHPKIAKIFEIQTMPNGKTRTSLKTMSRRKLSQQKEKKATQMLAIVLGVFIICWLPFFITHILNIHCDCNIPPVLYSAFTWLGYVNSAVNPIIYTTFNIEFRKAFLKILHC
Chain of KiSS-1 receptor (Homo sapiens) (Q969F8 whole entry, looked up): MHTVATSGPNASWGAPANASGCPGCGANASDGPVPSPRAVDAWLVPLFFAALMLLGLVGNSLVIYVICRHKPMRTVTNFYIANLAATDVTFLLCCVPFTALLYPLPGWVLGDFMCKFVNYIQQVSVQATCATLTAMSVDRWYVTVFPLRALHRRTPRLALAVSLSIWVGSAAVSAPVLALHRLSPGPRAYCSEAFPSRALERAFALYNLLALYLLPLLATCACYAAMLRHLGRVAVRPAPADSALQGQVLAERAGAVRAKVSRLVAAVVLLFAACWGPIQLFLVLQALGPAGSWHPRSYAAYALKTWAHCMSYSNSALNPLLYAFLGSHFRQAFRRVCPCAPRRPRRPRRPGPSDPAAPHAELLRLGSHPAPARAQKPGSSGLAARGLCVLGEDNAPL
Chain of 5-hydroxytryptamine receptor 2A (Homo sapiens) (P28223 whole entry, looked up): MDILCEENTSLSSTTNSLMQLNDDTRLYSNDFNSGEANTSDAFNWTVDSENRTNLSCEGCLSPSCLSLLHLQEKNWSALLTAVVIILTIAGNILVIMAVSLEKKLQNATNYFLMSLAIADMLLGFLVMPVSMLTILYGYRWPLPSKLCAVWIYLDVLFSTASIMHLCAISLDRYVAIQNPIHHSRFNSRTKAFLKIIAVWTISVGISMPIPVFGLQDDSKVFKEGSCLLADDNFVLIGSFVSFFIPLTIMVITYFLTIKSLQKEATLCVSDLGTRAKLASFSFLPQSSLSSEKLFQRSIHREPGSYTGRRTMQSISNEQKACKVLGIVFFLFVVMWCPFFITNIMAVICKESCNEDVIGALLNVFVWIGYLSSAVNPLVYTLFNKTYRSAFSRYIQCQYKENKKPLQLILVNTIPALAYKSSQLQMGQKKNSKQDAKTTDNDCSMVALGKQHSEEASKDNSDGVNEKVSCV

N#C/C(N)=C(/N)C#N
not listed: [20]
inactive: all other assays above

CN1C2CCC(C)(C)C1CC(OC(=O)C(O)(c1cccs1)c1cccs1)C2 (stereo not given)
not listed: [11] | [13] | [14] | [20]
inactive: all other assays above

COc1cc(OC)nc(NC(=O)NS(=O)(=O)c2ncccc2OCC(F)(F)F)n1
not listed: [11] | [12] | [20]
inactive: all other assays above

C[C@H](CN1CCOCC1)C(C(=O)N1CCCC1)(c1ccccc1)c1ccccc1
not listed: [13] | [15] | [20]
inactive: all other assays above

Nc1nc(N)nc(N)n1
not listed: [6] | [9] | [10] | [12] | [15]
inactive: all other assays above

ClC=C(Cl)Cl
not listed: [11] | [12] | [18] | [19] | [20]
inactive: all other assays above

CC(C)(COCC1CO1)COCC1CO1 (stereo not given)
active: [2] 68.6 µM
not listed: [6] | [8] | [17]
inactive: all other assays above

COC(=O)COc1ccc(Cl)cc1Cl
not listed: [15] | [16] | [17] | [20]
inactive: all other assays above

Cc1nnc2n1-c1sc(CCC(=O)N3CCOCC3)cc1C(c1ccccc1Cl)=NC2
active: [17] 29.8 µM
not listed: [11] | [13] | [15] | [16] | [20]
inactive: all other assays above

CCOC(C(=O)OCCN(C)C)(c1ccccc1)c1ccccc1
active: [13] 2.31 µM
not listed: [18] | [20]
inactive: all other assays above

COc1cccc(C(=O)CCN[C@@H](C)[C@H](O)c2ccccc2)c1
active: [2] 33.5 µM | [19] 15 µM
not listed: [11] | [12] | [16] | [18] | [20]
inactive: all other assays above

CN(C)C(=O)Nc1cccc(OC(=O)NC(C)(C)C)c1
not listed: [6] | [8] | [11] | [17]
inactive: all other assays above

CCCN1CCC[C@@H]2Cc3[nH]ncc3C[C@H]21
not listed: [11] | [12] | [13] | [18] | [19] | [20]
inactive: all other assays above
